# Values joined by “and” are separate entries in the source; they are usually repeats but may differ in a detail not shown here. Identical values can stand only once. A structure can be active in one record and inactive in another. Active and inactive are the calls of the source. The calls were made as follows: active = hit-call score of the fitted dose curve at least 0.9, where 1 is the maximum; inactive = score below 0.9.
# Read-out: Interferon-gamma inducible Protein 10 (IP10), CXCL10 (gene 3627)
# Test: BSK_hDFCGF_IP10: BioMAP Diversity Plus: hDFCGF Assay for Interferon-gamma inducible Protein 10 (IP10) Biomarker Activity (AID 2283053)
# Conditions: primary human foreskin fibroblasts; actives raise or lower the signal
# Description: BSK_hDFCGF is a cell-based, multiplexed-readout assay that uses foreskin fibroblast, a human skin primary cell, with measurements taken at 24 hours after chemical dosing in a 96-well plate.BSK_hDFCGF_IP10 is an assay component measured in the BSK_hDFCGF assay. It measures IP-10 antibody related to regulation of gene expression using ELISA technology.Data from the assay component BSK_hDFCGF_IP10 was analyzed into 1 assay endpoint. This assay endpoint, BSK_hDFCGF_IP10, was analyzed with bidirectional fitting relative to DMSO as the negative control and baseline of activity. Using a type of binding reporter, gain or loss-of-signal activity can be used to understand changes in the signaling as they relate to the gene CXCL10. Furthermore, this assay endpoint can be referred to as a primary readout, because this assay has produced multiple assay endpoints where this one serves a signaling function. To generalize the intended target to other relatable targets, this assay endpoint is annotated to the cytokine intended target family, where the subfamily is chemotactic factor.
# The levels of cell surface (or secreted, indicated by the prefix "s") biomarker endpoints were measured by ELISA. Overt cytotoxicity to cells in confluent adherent cultures (all systems other than the BT system) was assessed by measuring total protein levels using sulforhodamine B (SRB) staining in parallel cultures at the time of biomarker measurements, indicated as SRB endpoints. For proliferation assays for adherent cell types, individual cell types are cultured at sub-confluence and relative cell numbers quantified by SRB staining at time points optimized for each system (48 h: 3C and CASM3C systems; 72 h: BT and HDF3CGF systems; 96 h: SAg system). SRB was performed by staining cells with 0.1% SRB after fixation with 10% TCA and reading wells at 560 nm.Viability and proliferation of PBMC (T cells) was quantified by Alamar Blue reduction for the SAg and BT systems. For PBMC viability (referred to as PBMC Cytotoxicity within the assay endpoint names), cells were plated (75,000/well in a 96-well plate) and then chemical samples added for 1 h before addition of activators, SEB and TSST-1 (20 ng/mL final concentration each). Cells were incubated for 90 h. Then, Alamar Blue (20 uL/well) (Invitrogen, Cat DAL1100) was added for 6 h, and the plates were read with a fluorescence microplate reader at 546/580 nm (excitation/emission). For PBMC proliferation, cells were plated and activated as above but incubated for only 16 h prior to addition of Alamar Blue. Plates were read after 6 h.
Compound,outcome,AC50
O=C(C(=O)c1ccccc1)c1ccccc1,inactive,
C1CN(CCOCCN2CCOCC2)CCO1,inactive,
Cc1c(C(N)=O)cc([N+](=O)[O-])cc1[N+](=O)[O-],inactive,
Cc1cc(-n2nc3ccc(Cl)cc3n2)c(O)c(C(C)(C)C)c1,inactive,
CCC[Si](OC(C)=O)(OC(C)=O)OC(C)=O,inactive,
COC(=O)/C=C\C(=O)OC,inactive,
CCCCCCCCCC/C=C/C1CC(=O)OC1=O (stereo not drawn),inactive,
Oc1cccc2ccccc12,inactive,
CC(C)C1OCCN1CCOC(=O)NCCCCCCNC(=O)OCCN1CCOC1C(C)C (stereo not drawn),inactive,
COc1cc(CNC(=O)CCCC/C=C/C(C)C)ccc1O,inactive,
CCCCCCCCCCC1CO1 (stereo not drawn),,34 µM (active)
CCCCCCCCCCCCCCCCCC[N+](C)(C)C,,2.67 µM (active)
CN(C)c1ccc(C(c2ccccc2)c2ccc(N(C)C)cc2)cc1,inactive,
CN(C)Cc1cc(C(C)(C)C)c(O)c(C(C)(C)C)c1,inactive,12.8 µM (active)
CC[N+](CC)(CC(=O)Nc1c(C)cccc1C)Cc1ccccc1 (tested in a mixture with another compound),inactive,
CC(C)CC(=O)CC(C)CC(C)C (stereo not drawn),inactive,
COc1ccccc1Oc1c(NS(=O)(=O)c2ccc(C(C)(C)C)cc2)nc(-c2ncccn2)nc1OCCO,inactive,
OC(C(F)(F)F)(C(F)(F)F)C(O)(C(F)(F)F)C(F)(F)F,,20.1 µM (active) and 23.8 µM (active)
COc1ccc(C(=O)c2ccccc2O)c(O)c1,inactive,
CCCCC(CC)COC(=O)C=Cc1ccc(OC)cc1 (stereo not drawn),inactive,
CCC(C)=NO,inactive,
CN(C)CCC(c1ccc(Cl)cc1)c1ccccn1 (stereo not drawn),inactive,
CC[N+](CC)(CC(=O)Nc1c(C)cccc1C)Cc1ccccc1,inactive,
Cc1cccnc1,inactive,
O=[N+]([O-])c1cc(S(=O)(=O)Nc2ccccc2)ccc1Nc1ccccc1,,29.8 µM (active) and 31.5 µM (active)
CCCCCCC(O)CCCCCCCCCCC(=O)OC (stereo not drawn),inactive,
Sc1nc2ccccc2s1,inactive,

# Reference: PubChem BioAssay (EPA / NIEHS)
